According to PubChem BioAssay AID1159580 (chemical genetic matrix, 2015):
Hit rate of the full screen: of about 5,500 compounds, about 2,000 (36%) were called active. About 18% were inconclusive and are not listed. No stated cut-off is given here; in the data, active means normalized growth mostly below about 0.91 (no sharp cut-off); inconclusive means no clear call, values can overlap the other calls; inactive means mostly above about 0.92. Some of the results follow.

Assay: chemical genetic growth profiling, strain panel (AID 1159580);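 further: tested at 20 µM; growth read once vehicle control cultures reached saturation at 30 °C; 1 = growth at the plate median or of vehicle wells; lower values mean less growth of the strain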
Conditions: S. cerevisiae deletion strains, growth OD
[1] = locus YAL013W, strain DEP1, hits give low values
[2] = locus YJR075W, strain HOC1, hits give low values
[3] = locus YMR263W, strain SAP30, hits give low values
[4] = locus YNL153C, strain GIM3, hits give low values
[5] = locus YNL322C, strain KRE1, hits give low values
[6] = locus YPL055C, strain LGE1, hits give low values

Measured: normalized growth

NC(N)=NC(N)=Nc1cc(Cl)cc(Cl)c1
inactive: [1] 1 | locus YBR229C, strain ROT2, hits give low values 1.01 | locus YDL101C, strain DUN1, hits give low values 1 | locus YDL134C, strain PPH21, hits give low values 1.01 | locus YDR150W, strain NUM1, hits give low values 0.919 | locus YEL061C, strain CIN8, hits give low values 1.02 | locus YGR078C, strain PAC10, hits give low values 1 | locus YHR030C, strain SLT2, hits give low values 0.98 | locus YHR087W, strain rtc3, hits give low values 1.01 | locus YJL187C, strain SWE1, hits give low values 1.01 | locus YJR043C, strain POL32, hits give low values 0.999 | [2] 0.972 | locus YLR039C, strain RIC1, hits give low values 0.975 | locus YLR058C, strain SHM2 (second series), hits give low values 0.999 | locus YLR085C, strain ARP6, hits give low values 1.03 | locus YLR262C, strain YPT6, hits give low values 1 | locus YML094W, strain GIM5, hits give low values 1.03 | locus YMR219W, strain ESC1, hits give low values 0.99 | [3] 0.987 | locus YMR307W, strain GAS1, hits give low values 0.889 | [4] 0.983 | locus YNL298W, strain CLA4 (second series), hits give low values 1.03 | [5] 0.999 | locus YNR030W, strain Alg12, hits give low values 1.02 | locus YOL006C, strain TOP1, hits give low values 1.06 | [6] 0.884 | locus YPL241C, strain CIN2, hits give low values 1.01 | locus YPR135W, strain CTF4, hits give low values 1.15

NC(N)=NC(N)=Nc1cccc(Cl)c1
inactive: [1] 1.01 | locus YAL040C, strain CLN3, hits give low values 1 | locus YCL061C, strain MRC1 (second series), hits give low values 1.01 | locus YDR363W, strain ESC2, hits give low values 0.999 | locus YER002W, strain NOP16, hits give low values 0.993 | [2] 1 | [3] 0.999 | locus YNL128W, strain TEP1, hits give low values 1.03 | [4] 1 | locus YNL175C, strain NOP13, hits give low values 1.01 | locus YNL197C, strain WHI3, hits give low values 1.04 | locus YNL224C, strain SQS1, hits give low values 1.01 | [5] 0.995 | locus YOR083W, strain WHI5 (second series), hits give low values 1.05 | [6] 1
